Screening data from PubChem BioAssay.
hcDAF12 agonist: activates DAF-12 receptor from parasite H. contortus. 370,000 tested, 1.4% active. activation, % at 6.8 µM. HEK293 hcDAF-12 lit1-tk-luc reporter, luminescence; 0% DMSO, 100% Δ7-dafachronic acid;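 active = activation above the mean of all tested compounds plus 3 SD, cut at about 5.5% in these data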;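 note: 100% = response to 3 µM Δ7-dafachronic acid high control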
AHR act: human AHR activation. P35869. AHR-responsive luciferase reporter cells, luminescence. activation, % at 5 µM. 320,000 tested, 2.5% active. AID 2796; in the data active = activation above about 47%;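 note: 0% = vehicle wells and 100% = reference agonist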
ssDAF12 agonist: activates DAF-12 receptor from parasite S. stercoralis; 370,000 tested, 1% active; activation, % at 6.8 µM; HEK293 ssDAF-12/GRIP1 lit1-tk-luc reporter, luminescence; % of 3 µM dafachronic acid response;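 active = activation above the mean over all tested compounds plus 3 SD, cut at about 0.9% in these data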;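 note: 0% = DMSO-only wells and 100% = 3 µM delta7-dafachronic acid wells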
DAX1 inh-1: inhibitors of human orphan nuclear receptor DAX1 (NR0B1). HEK293 Gal4-DAX1 luciferase reporter, luminescence. 340,000 tested, 0.99% active. inhibition, % at 6.75 µM;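 active = inhibition above the mean over all tested compounds plus 3 SD, cut at about 4.2% in these data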;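 note: 0% = DAX1-transfected cells with DMSO and 100% = empty-vector control cells with DMSO; inhibition shows as a rise in luminescence from relieved DAX1 repression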
hgDAF-12 ag: hgDAF-12 agonism, primary luciferase screen. HEK293 GAL4-hgDAF12 UAS-luciferase reporter, agonist luminescence; normalized to butyrate control. activation, % at 6.8 µM. 370,000 tested, 1.8% active. AID 687014;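 active = activation above a cutoff set at the mean of all screened compounds plus 3 SD, cut at about 10% in these data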;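 note: 0% = DMSO wells and 100% = sodium butyrate wells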
DAX1 inh-2: inhibitors of DAX1 repression of SF-1 activated StAR promoter; HEK293T StAR-luciferase reporter, SF-1/DAX-1 repression relief; inhibition, % at 6.8 µM; 370,000 tested, 1.1% active;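 active = inhibition above the mean over all tested compounds plus 3 SD, cut at about 3.6% in these data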;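 note: 0% = DAX-1 cells with DMSO and 100% = cells lacking DAX-1 with DMSO; higher inhibition means more luminescence from relief of DAX-1 repression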
Starred values were filed as active, the others as inactive; . = no result shown. Most compounds without a hit are left out; they make up all but 5.7% or so of the library.

SMILES	hcDAF12 agonist	AHR act	ssDAF12 agonist	DAX1 inh-1	hgDAF-12 ag	DAX1 inh-2
CCOC(=O)c1c(-c2ccccc2)cn2c(C)cc(C)nc12	0	1	-1	0	12*	1
Clc1ccc2nc(CSc3nnc(-c4c[nH]c5ccccc45)o3)cn2c1	0	.	-1	-1	-1	0
COc1ccc(NC(=S)Nc2ccc3nccnc3c2)cc1	3	7	-1	0	11*	1
Cc1cc(=O)[nH]c(/N=C(\N)Nc2ccc(SC(F)F)cc2)n1	-2	68*	-1	0	-5	0
CCO/C(C)=N/Oc1cncnc1	1	.	-1	.	0	1
COC(=O)C/C(C)=N/Nc1ccc(S(=O)(=O)N2CCCC2)cc1[N+](=O)[O-]	-2	-1	-1	4.5*	-4	0
COc1cccc(C2CC(c3ccccc3OC)n3ncnc3N2)c1 (configuration not stated)	0	0	-1	5.5*	0	0
CC(C)(C)OC(=O)NN1CC(=O)N2[C@@H](Cc3c([nH]c4ccccc34)C2(C)C)C1=O	-3	4	-1	0	-1	-1
Cc1nc(-c2ccc(C(=O)N3CCCC3)cc2)cs1	3	-5	0	-1	11*	4
O=C(c1ccccc1)N1CCN(c2ncnc3c2cnn3-c2ccccc2)CC1	0	61*	-1	0	2	-1
O=[N+]([O-])c1ccccc1/C=N/Nc1nccnc1Cl	1	45	0	1	6	1
COc1cc(/C=N/Nc2nc3ccccc3[nH]2)ccc1O	5	55*	-1	0	2	1
COc1cccc(CN(C)C(=O)Cc2c[nH]c3ccccc23)c1	6.1*	25	1	0	7	1
Cc1cc2cc(CNC(=S)NC3CCCCC3)ccc2[nH]1	-1	7	-1	1	-3	1
Cc1cc(NC(=O)CSc2nnc(C3CC3)n2Cc2ccccc2)no1	-1	0	-2	1	-4	0
O=C(CSc1ccc(-c2cccnc2)nn1)Nc1ccc(F)cc1F	2	65*	-1	-1	-3	0
COC(=O)c1c(-c2ccc(F)cc2)csc1NC(=O)C1CCCO1 (configuration not stated)	-1	1	-2	-1	12*	3
c1ccc(C2Nc3ccccc3Oc3ccccc32)cc1 (configuration not stated)	-1	8	-1	0	0	0
COn1c(-c2ccccc2)nc2ncccc21	-1	3	-1	0	1	0
C/C(=N/NC(=O)c1cccs1)c1ccc(NC(=O)COc2ccc(Cl)cc2Cl)cc1	2	5	-1	1	8	0
CC(C)Oc1ccccc1/C=N/Nc1ccccc1[N+](=O)[O-]	4	55*	-1	-1	3	-1
O=C(CCc1nnc(CCCc2ccccc2)o1)N1CCCCCC1	2	3	-1	5.0*	6	1
COc1ccc(C(=O)Nc2ccc3cn[nH]c3c2)c(OC)c1	1	56*	0.9*	2	-2	1
CCC(=O)N1N=C(c2ccc(Cl)cc2)CC1c1ccco1 (configuration not stated)	-1	-3	-2	5.8*	1	0
CCC1=NN2C(=N)/C(=C\c3cccn3-c3ccc(Br)cc3)C(=O)N=C2S1	0	.	-1	4.7*	1	0
SMILES	hcDAF12 agonist	AHR act	ssDAF12 agonist	DAX1 inh-1	hgDAF-12 ag	DAX1 inh-2
C=CCNC(=O)COC(=O)COc1ccc(Cl)cc1	-1	-2	-1	-1	2	0
Cc1[nH]n(C(N)=S)c(=O)c1N=Nc1ccc(S(=O)(=O)N2CCCC2)cc1	-1	2	-1	2	3	0
COc1ccc(-c2noc(-c3cccnc3)n2)cc1OC	1	3	-1	4	9	2
O=C(Nc1cnccc1C(F)(F)F)NC1CCCCC1	-1	13	-1	2	5	0
Cn1c(=O)c(Oc2ccc(Cl)cc2)c(O)c2ccccc21	1	10	1.1*	-1	0	1
CO/N=C(\CCC(=O)O)c1cccs1	-1	0	-2	1	11*	1
O=C1NCCNC1(c1c[nH]c2ccccc12)C(F)(F)F (configuration not stated)	5	15	1.4*	1	3	0
CC(C)CC1NC(=O)c2cc3ccccc3cc2-n2c1nc1ccc(Cl)cc1c2=O (configuration not stated)	0	.	0	2	3	3
COc1ccc(/C(N)=N/OC(=O)CN(C)S(=O)(=O)c2ccc(C)cc2)cc1	-3	.	-2	-1	-1	-1
O=C(N[C@H](C(=O)N1CCC[C@H]1C(=O)NCc1ccccc1)c1ccccc1)C1CCCC1	-1	.	-1	.	2	1
O=C(O)c1cccc(NC(=O)c2ccc(COc3ccc(Cl)cc3)cc2)c1	0	4	-1	2	0	0
O=C(NCC(=O)N(CCN1CCOCC1)C(C(=O)NC1CCCC1)c1cccs1)c1ccco1 (configuration not stated)	1	8	-1	4.7*	3	1
CC(=O)c1ccc(-c2nc3ccccc3n2C)o1	5	0	0	0	11*	1
CC[C@]12c3[nH]c4ccccc4c3CCN1C(=O)C(CC(=O)NCc1ccco1)C[C@@H]2C(=O)N1CCN(C(=O)c2ccco2)CC1 (some centres not stated)	0	2	-1	5.8*	-2	0
COc1ccc2sc(-c3ccc(SC)cc3)c(/C=C/c3ccc(OC)c(OC)c3)c2c1	3	49*	0	1	0	-1
CCNC(=O)C1CCCN(C(=O)c2ccc(C(F)(F)F)cc2)CC1 (configuration not stated)	0	.	0	.	0	0
Nc1c(C(=O)N2CCCCCC2)oc2ccccc12	1	73*	-1	1	6	0
CN(CC(=O)Nc1ccc(OC(F)(F)F)cc1)C(=O)/C=C/c1cc2c(cc1[N+](=O)[O-])OCO2	0	3	-1	1	-1	-1
